Experimental data from PubChem BioAssay (NCI).
Compounds without any hit were thinned out: in the full panel of roughly 79,000, 15% have a hit. Unmarked numbers belong to inactive results. The source made the active and inactive calls. Cut-off read from the data, not from the text of the source: active = growth inhibition above about 70%; inactive = the rest.

What was measured:
[1] = NCI Yeast Anticancer Drug Screen. Data for the rad50 strain (AID 155);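 note: 0% = growth of vehicle-only cultures of the same strain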; conditions: S. cerevisiae rad50 strain growth inhibition, hits give high values
How it was run: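 Genetically altered yeast (DNA repair pathway); compound treatment; growth inhibition vs vehicle ctrl.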

[2] = NCI Yeast Anticancer Drug Screen. Data for the mec2-1 strain (AID 157); conditions: S. cerevisiae mec2-1 strain, hits give high values
How it was run: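 Each compound was tested on mec2-1 yeast, a strain altered in DNA damage repair or cell cycle control. Growth inhibition is reported relative to vehicle.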

[3] = NCI Yeast Anticancer Drug Screen. Data for the sgs1 mgt1 strain (AID 161);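 note: 0% = growth of cultures given vehicle only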; conditions: S. cerevisiae sgs1 mgt1 strain, hits give high values
How it was run: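 Test agents were incubated with a DNA-repair-mutant yeast strain. Growth was then read and compared against vehicle-treated controls.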

[4] = NCI Yeast Anticancer Drug Screen. Data for the cln2 rad14 strain (AID 165);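 note: 0% = growth equal to vehicle treated cultures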; conditions: S. cerevisiae cln2 rad14 strain, hits give high values
How it was run: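 Test compounds were added to cln2 rad14 yeast cultures; inhibition of growth was then determined by comparison with vehicle treatment.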

[5] = NCI Yeast Anticancer Drug Screen. Data for the bub3 strain (AID 167); conditions: S. cerevisiae bub3 mutant strain, hits give high values
How it was run: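 Yeast carrying a defined mutation is treated with each compound, and growth is compared with that of vehicle-exposed cells to give inhibition.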

[6] = NCI Yeast Anticancer Drug Screen. Data for the mlh1 rad18 strain (AID 175); conditions: S. cerevisiae mlh1 rad18 strain growth inhibition, hits give high values
How it was run: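 Inhibition values reflect reduced growth of mutant yeast versus vehicle-treated controls following compound exposure; the mutations affect DNA damage repair.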

[7] = at 5.0 µM (retest, dose inferred, filed as 0.5)
[8] = at 50.0 µM (retest, dose inferred, filed as 5.0)

| SMILES | growth inhibition [1, 7] | growth inhibition [1, 8] | growth inhibition ([1]; at 50.0 µM) | growth inhibition [2, 7] | growth inhibition [2, 8] | growth inhibition ([2]; at 50.0 µM) | growth inhibition [3, 7] | growth inhibition [3, 8] | growth inhibition ([3]; at 50.0 µM) | growth inhibition [4, 7] | growth inhibition [4, 8] | growth inhibition ([4]; at 50.0 µM) | growth inhibition [5, 7] | growth inhibition [5, 8] | growth inhibition ([5]; at 50.0 µM) | growth inhibition [6, 7] | growth inhibition [6, 8] | growth inhibition ([6]; at 50.0 µM) |
| --- | --- | --- | --- | --- | --- | --- | --- | --- | --- | --- | --- | --- | --- | --- | --- | --- | --- | --- |
| Cc1nc(Nc2ccc(Cl)cc2)sc1C(=O)Nc1cccc2c(=O)[nH][nH]c(=O)c12 | 13% | 13% | 83% (active) | 6% | 6% | 90.8% (active) | 9% | 9% | 91% (active) | 3% | 3% | 87.5% (active) | 11% | 11% | 91.1% (active) | 14% | 14% | 89.7% (active) |
| COc1ccccc1NC(=O)O/N=C(/Cl)C(C)C | 1% | 70% (active) | -4.65% | 3% | 70% (active) | 52% | -32% | 71% (active) | 37.6% | 40% | 28% | 31.9% | -26% | 95% (active) | 80.5% (active) | -24% | 41% | 41.1% |
| CCC[CH2][Sn]([CH2]CCC)([O]C(=O)C(OC)c1ccccc1)[O]C(=O)C(OC)c1ccccc1 (stereo not given) | 44% | 97% (active) | 89% (active) | 40% | 96% (active) | 88.3% (active) | 44% | 96% (active) | 84% (active) | 36% | 96% (active) | 88.8% (active) | 77% (active) | 98% (active) | 92% (active) | 57% | 98% (active) | 88.3% (active) |
| S=C(N/N=C(/c1ccccc1)c1ccccn1)Nc1ccccc1 | 2% | 90% (active) | 84.3% (active) | 14% | 95% (active) | 73.5% (active) | 20% | 95% (active) | 85.3% (active) | -9% | 94% (active) | 60.4% | 2% | 93% (active) | 76.2% (active) | 13% | 94% (active) | 90% (active) |
| CC(=O)N(C1=CC(=O)c2ccccc2C1=O)c1ccc(C)cc1 | 16% | 99% (active) | 98.4% (active) | 31% | 97% (active) | 69.2% | 36% | 93% (active) | 91.6% (active) | 5% | 46% | 57.3% | 37% | 94% (active) | 93.5% (active) | 27% | 97% (active) | 58.1% |
| Nc1c(-c2ccc(C3=NCCN3)cc2)[nH]c2cc(C3=NCCN3)ccc12 | 2% | 89% (active) | 32.3% | 1% | 89% (active) | -29% | 14% | 92% (active) | 69.9% | 13% | 83% (active) | 49.5% | 22% | 94% (active) | 74.1% (active) | 3% | 90% (active) | -46.2% |
| O=C(CC(O)(C(F)(F)F)C(F)(F)Cl)CC(O)(C(F)(F)F)C(F)(F)Cl (stereo not given) | 94% (active) | 88% (active) | 99.3% (active) | 92% (active) | 99% (active) | 99.4% (active) | 91% (active) | 99% (active) | 99.7% (active) | 89% (active) | 99% (active) | 99% (active) | 86% (active) | 99% (active) | 99.5% (active) | 94% (active) | 99% (active) | 99.4% (active) |
| CC(C)[CH2][Ge]([Cl])([Cl])[Cl] | 1% | -8% | 98.5% (active) | 2% | -2% | 98.8% (active) | 3% | -15% | 98.7% (active) | -2% | -14% | 98.5% (active) | 3% | -3% | 99% (active) | 1% | 1% | 99% (active) |
| CC1=C(C#N)C(=O)OC1(C)C(CC(=O)c1ccccc1)c1ccccc1 (stereo not given) | 0% | 3% | -5.3% | 5% | 6% | 4.45% | 20% | 16% | 4.45% | 3% | 4% | 49.8% | 2% | 11% | 11.8% | 26% | 23% | 1.85% |
| O=C(C[P+](c1ccccc1)(c1ccccc1)c1ccccc1)c1ccc(Br)cc1 | 67% | 96% (active) | 98.8% (active) | 53% | 98% (active) | 97.4% (active) | 82% (active) | 99% (active) | 96.8% (active) | 22% | 96% (active) | 95.9% (active) | 62% | 97% (active) | 97.7% (active) | 69% | 97% (active) | 96% (active) |
